Measurements reported in PubChem BioAssay (Tox21).
Values joined by “and” are separate entries in the source; they are usually repeats but may differ in a detail not shown here. Equal entries are not always repeated. Inconclusive results are not listed. Where a call stands in place of a potency, no number is given. Where a structure was tested more than once in an assay, its records may differ in their call. Active and inactive are the calls of the source. Calls come from the whole dose curve; as a rule, active = well fitted curve in the direction sought with a large enough effect in the repeat runs; inconclusive = weak or mixed curves; inactive = no such curve, though single readings can be large; an effect the other way counts as inactive or inconclusive.

What was measured:
[1] = qHTS RealTime-Glo MT Cell Viability Assay in HepG2 cells - 24 hour (AID 1224867); note: nearly all actives have a fitted effect of over 50% in size
Summary of the method: (§1)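 Tox21 10K library screened in qHTS format on HepG2 cells carrying RealTime-Glo reagents. Compounds were added after a 5 h preincubation, and the luminescent signal from continuous culture was measured repeatedly during 40 h treatment.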

[2] = A CellTox Green Cytotoxicity Assay to monitor cytotoxicity in HEK293 cells - 0 hour (AID 1224869); note: nearly all actives have a fitted effect of over 50% in size
Summary of the method: (§2)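 HEK293 cells, 600/well, were preincubated 5 hours and then exposed to compounds at 37 C for up to 40 hours. A cell-impermeant cyanine dye staining dead-cell DNA was read by fluorescence at 0, 8, 16, 24, 32 and 40 h time points.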

[3] = qHTS RealTime-Glo MT Cell Viability Assay in HepG2 cells - 40 hour (AID 1224870); note: nearly all actives have a fitted effect of over 50% in size
Summary of the method: (§3)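 HepG2 cells mixed with RealTime-Glo MT reagents (NanoLuc plus cell-permeant prosubstrate) were seeded at 600 cells/well, incubated 5 h at 37 C/5% CO2, then pinned with compounds in DMSO; nonlytic luminescence tracked viability during 40 h treatment.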

[4] = qHTS RealTime-Glo MT Cell Viability Assay in HEK293 cells - 16 hour (AID 1224872); note: top concentration of the series differs between compounds; nearly all actives have a fitted effect of over 50% in size
Summary of the method: (§4)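 Luminescence generated by NanoLuc from substrate produced by living HEK293 cells served as the viability signal. Each value reflects the reading at its stated time point during continuous 40 h compound exposure at 37 C.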

[5] = qHTS RealTime-Glo MT Cell Viability Assay in HepG2 cells - 8 hour (AID 1224873); note: nearly all actives have a fitted effect of over 55% in size
Summary of the method: as §3

[6] = qHTS RealTime-Glo MT Cell Viability Assay in HEK293 cells - 40 hour (AID 1224874); conditions: RealTime-Glo luminescence; max response: stronger effect = lower value; note: nearly all actives have a fitted effect of over 50% in size
Summary of the method: (§5)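 600 cells/well were plated with the nonlytic NanoLuc/prosubstrate reagent, pre-incubated 5 h, then given 23 nL of compound in DMSO. Incubation at 37 C for 40 h, with luminescence from viable-cell-reduced substrate read repeatedly from 0 h.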

[7] = A CellTox Green Cytotoxicity Assay to monitor cytotoxicity in HEK293 cells - 24 hour (AID 1224875); note: series mostly up to about 77 µM; nearly all actives have a fitted effect of over 45% in size
Summary of the method: as §2

[8] = qHTS RealTime-Glo MT Cell Viability Assay in HepG2 cells - 32 hour (AID 1224877); note: nearly all actives have a fitted effect of over 55% in size
Summary of the method: as §1

[9] = A CellTox Green Cytotoxicity Assay to monitor cytotoxicity in HepG2 cells - 24 hour (AID 1224878); note: nearly all actives have a fitted effect of over 45% in size; note: potency is the fitted concentration of half-maximal effect
Summary of the method: (§6)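 HepG2 cells, 600/well, preincubated 5 h with CellTox Green dye, then exposed to Tox21 compounds in DMSO at 37 C for up to 40 h. Dead-cell DNA fluorescence read at the indicated time point.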

[10] = A CellTox Green Cytotoxicity Assay to monitor cytotoxicity in HepG2 cells - 40 hour (AID 1224879); note: nearly all actives have a fitted effect of over 40% in size; note: potency is the fitted concentration of half-maximal effect
Summary of the method: as §6

[11] = qHTS RealTime-Glo MT Cell Viability Assay in HEK293 cells - 0 hour (AID 1224880); note: top concentration of the series differs between compounds; nearly all actives have a fitted effect of over 45% in size
Summary of the method: as §5

[12] = A CellTox Green Cytotoxicity Assay to monitor cytotoxicity in HEK293 cells - 32 hour (AID 1224881); note: nearly all actives have a fitted effect of over 40% in size
Summary of the method: as §2

[13] = A CellTox Green Cytotoxicity Assay to monitor cytotoxicity in HepG2 cells - 0 hour (AID 1224882); note: nearly all actives have a fitted effect of over 35% in size
Summary of the method: as §6

[14] = A CellTox Green Cytotoxicity Assay to monitor cytotoxicity in HepG2 cells - 32 hour (AID 1224883); note: nearly all actives have a fitted effect of over 50% in size; note: potency is the fitted concentration of half-maximal effect
Summary of the method: as §6

[15] = A CellTox Green Cytotoxicity Assay to monitor cytotoxicity in HEK293 cells - 8 hour (AID 1224884); note: nearly all actives have a fitted effect of over 35% in size
Summary of the method: as §2

[16] = A CellTox Green Cytotoxicity Assay to monitor cytotoxicity in HEK293 cells - 40 hour (AID 1224871); note: nearly all actives have a fitted effect of over 45% in size
Summary of the method: as §2

[17] = A CellTox Green Cytotoxicity Assay to monitor cytotoxicity in HepG2 cells - 16 hour (AID 1224876); note: nearly all actives have a fitted effect of over 45% in size; note: potency is the fitted concentration of half-maximal effect
Summary of the method: as §6

[18] = qHTS RealTime-Glo MT Cell Viability Assay in HEK293 cells - 32 hour (AID 1224868)
Summary of the method: as §4

SMILES	outcome [1]	outcome [2]	outcome [3]	Potency [4]	outcome [5]	max response [6]	Potency [7]	outcome [8]	Potency [9]	Potency [10]	Potency [11]	Potency [12]	outcome [13]	Potency [14]	outcome [15]	Potency [16]	Potency [17]	Potency [18]
c1ccc(OCCOc2ccccc2)cc1	inactive	inactive	inactive	inactive	inactive	-0.0252% (inactive) and -0.384% (inactive)	inactive	inactive	inactive	inactive	inactive	inactive	inactive	inactive	inactive	–	–	–
Oc1cccc2ccccc12	inactive	inactive	inactive	inactive	inactive	-13.2% (inactive) and -5.72% (inactive)	–	inactive	inactive	inactive	inactive	inactive	inactive	inactive	inactive	inactive	inactive	–
C[C@H]1C[C@H]2[C@@H]3CCC4=CC(=O)C=C[C@]4(C)[C@@]3(F)[C@@H](O)C[C@]2(C)[C@@]1(O)C(=O)CO	inactive	inactive	inactive	inactive	inactive	-12.6% (inactive) and 0.279% (inactive)	inactive	inactive	inactive	inactive	inactive	inactive	inactive	inactive	inactive	inactive	–	–
C#CCN(C)Cc1ccccc1	inactive	inactive	inactive	inactive	inactive	-0.876% (inactive) and -0.317% (inactive)	inactive	inactive	inactive	inactive	inactive	inactive	inactive	inactive	inactive	–	–	–
C=C(C)C(=O)OCCOCCOCCOC(=O)C(=C)C	inactive	inactive	inactive	inactive	inactive	-0.0416% (inactive) and 6.25% (inactive)	–	inactive	inactive	inactive	inactive	inactive	inactive	inactive	inactive	–	–	–
COc1ccc(NC(C)=O)cc1N	inactive	inactive	inactive	inactive	inactive	6.82% (inactive) and 6.45% (inactive)	inactive	inactive	inactive and 49 µM (active)	inactive and 43.6 µM (active)	inactive	inactive	inactive	inactive and 43.6 µM (active)	inactive	inactive	inactive and 21.9 µM (active)	–
CC(=O)OCC(=O)[C@@]12N=C(C)O[C@@H]1C[C@H]1[C@@H]3CCC4=CC(=O)C=C[C@]4(C)[C@H]3[C@@H](O)C[C@@]12C	inactive	inactive	inactive	inactive	inactive	-2.48% (inactive) and 0.51% (inactive)	–	inactive	inactive	inactive	inactive	inactive	inactive	inactive	inactive	–	–	–
CC1CCC(C(C)C)C(O)C1 (stereo unspecified)	inactive	inactive	inactive	inactive	inactive	-2.01% (inactive) and 1.75% (inactive)	–	inactive	inactive	inactive	inactive	inactive	inactive	inactive	inactive	inactive	inactive	–
CCN(CC)c1ccc(C(=O)c2ccccc2C(=O)O)c(O)c1	inactive	inactive	inactive	inactive	inactive	-1.39% (inactive) and 2.11% (inactive)	–	inactive	inactive	inactive	inactive	inactive	inactive	inactive	inactive	inactive	–	–
O=c1[nH]c(=O)n([C@H]2CCCO2)cc1F	inactive	inactive	inactive	inactive	inactive	-9.43% (inactive) and 1.8% (inactive)	–	inactive	inactive	inactive	inactive	inactive	inactive	inactive	inactive	–	inactive	–
Cc1cnc(C(=O)NCCc2ccc(S(=O)(=O)NC(=O)NC3CCCCC3)cc2)cn1	inactive	inactive	inactive	inactive	inactive	11.5% (inactive) and 10.1% (inactive)	–	inactive	inactive	inactive	inactive	inactive	inactive	inactive	inactive	–	inactive	inactive
O=C(O)c1cc(C(=O)O)cc(S(=O)(=O)O)c1	inactive	inactive	inactive	inactive	inactive	-1.84% (inactive) and 1.2% (inactive)	–	inactive	inactive	inactive	inactive	inactive	inactive	inactive	inactive	–	–	inactive
O=C1CCC(N2C(=O)c3ccccc3C2=O)C(=O)N1 (stereo unspecified)	inactive	inactive	inactive	inactive	inactive	7.18% (inactive) and -6.83% (inactive)	inactive	inactive	inactive	inactive	inactive	inactive	inactive	inactive	inactive	–	inactive	–
O=C(OCCOCCOC(=O)c1ccccc1)c1ccccc1	inactive	inactive	inactive	–	inactive	-18.1% (inactive)	inactive	inactive	inactive	inactive	inactive	inactive	inactive	inactive	inactive	inactive	inactive	–
Cc1ccc2oc(=O)ccc2c1	inactive	inactive	inactive	inactive	inactive	-2.42% (inactive) and -2.11% (inactive)	inactive	inactive	inactive	inactive	inactive	inactive	inactive	inactive	inactive	inactive	inactive	–
CC1CCC2CC1C2(C)C (stereo unspecified)	inactive	inactive	inactive	inactive	inactive	-4.21% (inactive) and 10.8% (inactive)	inactive	inactive	inactive	inactive	inactive	inactive	inactive	inactive	inactive	–	–	inactive
O=C(O)c1ccc(C(=O)O)cc1	inactive	inactive	inactive	inactive	inactive	-0.318% (inactive) and 3.28% (inactive)	inactive	inactive	inactive	inactive and 15.5 µM (active)	inactive	inactive	inactive	inactive	inactive	inactive	inactive	–
CCc1ccc(CCOc2ccc(CC3SC(=O)NC3=O)cc2)nc1 (stereo unspecified)	inactive	inactive	inactive	–	inactive	-19% (inactive)	–	inactive	inactive	inactive	inactive	inactive	inactive	inactive	inactive	–	–	–
O=C(O)c1ccc2c(c1)C(=O)OC2=O	inactive	inactive	inactive	inactive	inactive	5.17% (inactive) and 0.547% (inactive)	inactive	inactive	inactive	inactive	inactive	inactive	inactive	inactive	inactive	–	inactive	–
CCCCCC(N)=O	inactive	inactive	inactive	inactive	inactive	0.824% (inactive) and 2.09% (inactive)	–	inactive	inactive	inactive	inactive	inactive	inactive	inactive	inactive	inactive	inactive	–
